This excerpt belongs to a sample that is enriched for hits.
ST2 inh = IL1RL1 inhibition. AlphaLISA ST2-Fc/biotin-IL-33 interaction, 1 h. actives 2.3% (n = 78,000). inhibition, % for hits at 17 µM. Q01638; in the data active means inhibition above about 30%
Target sequence (Q01638 whole entry, looked up): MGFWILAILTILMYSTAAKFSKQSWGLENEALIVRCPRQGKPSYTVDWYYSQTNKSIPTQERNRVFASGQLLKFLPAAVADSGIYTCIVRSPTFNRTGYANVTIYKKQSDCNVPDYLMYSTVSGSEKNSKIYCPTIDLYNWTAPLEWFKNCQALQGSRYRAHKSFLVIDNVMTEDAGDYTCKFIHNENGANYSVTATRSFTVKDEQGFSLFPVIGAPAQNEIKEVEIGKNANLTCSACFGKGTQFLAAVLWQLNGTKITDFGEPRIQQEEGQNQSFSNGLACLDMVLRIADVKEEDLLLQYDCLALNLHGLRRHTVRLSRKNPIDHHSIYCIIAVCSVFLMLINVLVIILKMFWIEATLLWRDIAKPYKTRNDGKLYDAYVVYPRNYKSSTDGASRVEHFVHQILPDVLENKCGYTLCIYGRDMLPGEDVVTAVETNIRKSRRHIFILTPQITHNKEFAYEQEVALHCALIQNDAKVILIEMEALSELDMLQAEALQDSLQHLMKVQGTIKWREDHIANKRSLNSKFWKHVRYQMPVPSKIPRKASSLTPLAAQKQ
* hit, by the source's call; i = inactive.

SMILES	ST2 inh
COc1cccc2c1OCCCN(Cc1ccc(CO)o1)C2	i
COc1ccc2nc3oc(C(=O)Nc4cc(OC)c(OC)c(OC)c4)cc3cc2c1	i
O=C(O)c1cccc(NS(=O)(=O)c2ccccc2)c1	i
COC(=O)C1C(=O)C2=C(CC1C)NC(C)=C(C(=O)OC1CCCCC1)C2c1ccc(O)cc1 (configuration not stated)	i
Cc1cnc2c(C(=O)N3CC[C@@H](c4ccc5c(c4)OCO5)[C@H](O)C3)cnn2c1	i
O=C1NC2=C(C(=O)c3ccccc32)C(c2ccccc2)N1 (configuration not stated)	i
O=C(c1ccc(O)cc1)N1N=C(c2ccccc2)CC1(O)C(F)(F)F (configuration not stated)	i
O=S(=O)(c1cccc2nsnc12)N1CCC(n2c(Cc3ccccc3)nc3cccnc32)CC1	97.0%*
Cc1ccc(/C=C2\N=C(c3ccc(I)cc3)OC2=O)o1	47.0%*
Cc1ccc(C(=O)N2CCCC2)cc1[N+](=O)[O-]	i
O[C@@H]1C[C@@H](c2nc(-c3ccccc3)no2)N(Cc2c[nH]c3ccccc23)C1	38.0%*
CC(C)CSc1nnc2c(n1)[nH]c1ccccc12	32.0%*
Cc1cccc(C)c1NC(=O)c1cccc(Br)c1	i
CC1=C(C(=O)Nc2ccc(F)cc2)C(c2sccc2C)C2=C(CC(C)(C)CC2=O)N1 (configuration not stated)	i
CCN(CC)c1ccc(C=Nc2ccc(OC)cc2OC)c(O)c1	35.0%*
O=C(Cn1cnc2c(cnn2-c2ccccc2)c1=O)N1CCc2ccccc21	i
O=C(CN1C(=O)C2C3CCC(C3)C2C1=O)Nc1ccc(C(=O)O)cc1 (configuration not stated)	i
Cc1cccc(NC(c2ccc(F)cc2)c2ccc3cccnc3c2O)n1 (configuration not stated)	30.0%*
CCOc1ccc(-n2c(C)nc3c(cnn3-c3ccc(F)cc3)c2=O)cc1	i
Cc1ccc(F)c(-c2ncccc2C(=O)N2CCCC2)c1	i
CCN(CC)c1ccc(/C=C2\SC(=O)N(CC(=O)N3CCOCC3)C2=O)cc1	i
CC[n+]1ccc(C2C(=C=[N-])C(=N)OC(C)=C2C(=O)O)cc1 (configuration not stated)	i
COCCNC(=O)c1cc2cc3ccc(OC)cc3nc2o1	i
COCC(C)C1CCN(Cc2cc(F)c(O)c(OC)c2)CC1 (configuration not stated)	i
N#C/C(=C/C=C/c1ccccc1)c1nc(-c2ccc(F)cc2)cs1	40.0%*
SMILES	ST2 inh
CC1(C)CC(=O)C2=C(C1)OC(N)=C(C#N)C2c1ccccc1F (configuration not stated)	i
CCOc1cc(/C=C2/SC(=O)NC2=O)ccc1OCc1ccccc1	i
CC(=O)C(C(=Nc1ccccc1)Nc1ccccc1)=C(C)O	i
O=C(c1c(F)cccc1F)N(c1ccc(F)cc1)C1C=CS(=O)(=O)C1 (configuration not stated)	i
COCCNc1nc2c(c(=O)n(C)c(=O)n2C)n1Cc1cccc(Br)c1	i
CCC1Oc2ccccc2N(CC(=O)NCCCOC(C)C)C1=O (configuration not stated)	i
O=C1CSc2ccc(C(=O)NCCN3CCCCCC3)cc2N1	i
CCC1CCC(C(=O)NC(C(=O)NCc2cccnc2)C(C)C)CC1 (configuration not stated)	i
CCCc1noc(CN(C)CCCN2CCOCC2)n1	i
Cc1cccc(OCc2nnc(SCC(=O)Nc3ccc(C)c(C)c3)o2)c1	i
CC1CN(Cc2nc3c(c(=O)[nH]c(=O)n3C)n2CCc2ccccc2)CC(C)O1 (configuration not stated)	i
CCCOc1ccccc1C(=O)N1CCC2(CCN(C)C2)CC1	i
Cc1ccc(S(=O)(=O)N2CCSC2c2ccc(Br)cc2)cc1 (configuration not stated)	70.0%*
COc1ccc2c(=O)c(-c3ccccc3C)c(C(F)(F)F)oc2c1	75.0%*
O=C1NC(=Nc2ccccc2Cl)S/C1=C/c1ccc([N+](=O)[O-])cc1	31.0%*
CC1=NN(c2ccc(C(=O)O)cc2)C(=O)/C1=C\c1ccc(Br)cc1	i
N#C/C(=C\c1ccc(O)c(O)c1)C(=O)Nc1ccccc1	i
COc1cccc(C2NC(=O)c3c(sc4c3CCCC4)N2)c1 (configuration not stated)	i
COc1ccc2nc3oc(C(=O)NCCC(C)C)cc3cc2c1	i
COc1ccc([N+](=O)[O-])cc1-n1cccc1	39.0%*
COc1ccc(NC(=O)c2nn(-c3ccc(Cl)cc3)c(=O)c3ccccc23)cc1Cl	i
Cc1nn(C(=O)c2ccc([N+](=O)[O-])cc2)c(C)c1Sc1ccccc1	42.0%*
O=C(CN1C(=O)C2CCCCN2C(=O)c2ccccc21)NCc1ccc2c(c1)OCO2 (configuration not stated)	i
OCC1(Cc2ccccc2)CCN(Cc2nc3ccccc3s2)CC1	i
CN(C)C(=O)c1ccc2c(c1)N(CC(=O)N1CCN(c3ccccn3)CC1)C(=O)C1CCCCN21 (configuration not stated)	i
SMILES	ST2 inh
COc1ccccc1-c1nc2ccc(Br)cc2c(=O)o1	i
CCc1ccc(C2C(C#N)=C(SCc3ccccc3)NC(=O)C2C(=O)OC)cc1 (configuration not stated)	i
Cn1c(=O)c2c(nc(NCCCO)n2Cc2ccccc2Br)n(C)c1=O	i
COc1ccc(C(=O)N2CCC(C(=O)Nc3ccc(Br)cc3)CC2)cc1OC	i
COc1c(F)cc(CN2CCC(=O)NCC2C)cc1Cl (configuration not stated)	i
Cc1ccc(CN2CCCN(S(=O)(=O)c3ccc(Br)s3)CC2)cc1	35.0%*
O=C1NN(c2cccc(Br)c2)C(=O)/C1=C\c1ccccc1	i
COc1ccc(/C=C(/NC(=O)c2ccco2)C(=O)Nc2ccccc2C)cc1	i
CCOC(=O)c1c(NC(=O)c2cc3ccccc3oc2=O)sc2c1CCN(CC)C2	33.0%*
CC(=O)Nc1ccc(S(=O)(=O)N2CCC(n3c(Cc4ccccc4)nc4cccnc43)CC2)cc1	i
Cc1cc(C=O)c(C)n1-c1ccc(C(=O)O)c(Cl)c1	i
COc1cc(NCC2(c3ccccc3)CCN(C)CC2)ncn1	31.0%*
O=c1[nH]c(CN2CCCC2)nc2c1C1(CCCC1)Cc1ccccc1-2	i
Cc1cccn2c(=O)c3cc(C(=O)NCCN4CCOCC4)c(=N)n(CCOCCO)c3nc12	i
CC(C)Oc1cccc(C(=O)Nc2cc(-c3nc4ncccc4o3)ccc2Cl)c1	i
CCc1ccc(NC(=O)c2ccc(N(Cc3ccccc3)S(C)(=O)=O)cc2)cc1	i
COc1ccc(S(=O)(=O)N2CCN(S(=O)(=O)c3ccc(C)cc3)CC2)cc1	i
O=C1CCCC2=C1C(c1cccc(F)c1)c1c(nc(SCc3ccccc3F)[nH]c1=O)N2 (configuration not stated)	i
COc1ccccc1NC(=O)CN(C)S(=O)(=O)c1ccccc1	i
O[C@@H]1C[C@@H](c2nc(-c3cccnc3)no2)N(Cc2ccccc2)C1	i
COc1ccccc1NC1=CC(=NS(=O)(=O)c2ccc(F)cc2)c2ccccc2C1=O	95.0%*
COc1ccc(C(=O)Nc2ccc(Nc3nc(C)cc(Nc4ccccc4)n3)cc2)cc1OC	i
Cc1ccc(-n2c(C)nc3c(cnn3-c3ccc(F)cc3)c2=O)cc1	i
CC1=C(C(=O)OCc2ccccc2)C(c2ccc(F)c(F)c2)C2=C(CCCC2=O)N1 (configuration not stated)	i
Cc1ccc(N2C(=O)C3CCCCC3C2=O)cc1C (configuration not stated)	i

Bioassay records (PubChem BioAssay)
